Results filed as inconclusive are left out. Activity calls are given as the source filed them. The call rests on the fitted dose curve; in most records, active means well fitted inhibition curve with a large enough effect; inconclusive means small, poorly fitted or top-dose-only effect; inactive means flat fitted curve, though single readings scatter.
How the values were obtained:
Test in all cases: qHTS profiling for inhibitors of Plasmodium falciparum proliferation (AID 504749); further: nearly all actives have a fitted effect of over 60% in size
Details in all cases: P. falciparum in erythrocytes, SYBR Green DNA, 72 h; series mostly up to 28.7 µM
[1] = system: CP256
How it was run: (§1)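 Parasite proliferation within erythrocytes, 72 h exposure. Endpoint: SYBR Green I fluorescence after overnight lysis at room temperature. Controls: 0.29 uM artemisinin, DMSO.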

[2] = system: CP260
How it was run: as §1

[3] = system: CP265
How it was run: as §1

[4] = system: CP266
How it was run: as §1

[5] = system: CP268
How it was run: as §1

[6] = system: CP269
How it was run: as §1

[7] = system: CP286
How it was run: as §1

[8] = system: CP291
How it was run: as §1

[9] = system: CP297
How it was run: as §1

[10] = system: CP305
How it was run: as §1

[11] = system: CP315
How it was run: as §1

[12] = system: CP325
How it was run: as §1

[13] = system: CP329
How it was run: as §1

[14] = system: CP335
How it was run: as §1

[15] = system: DIV14
How it was run: as §1

[16] = system: DIV17
How it was run: as §1

[17] = system: DIV30
How it was run: as §1

[18] = system: Dd2
How it was run: as §1

[19] = system: ECU
How it was run: as §1

[20] = system: FAB9
How it was run: as §1

[21] = system: GB4
How it was run: as §1

[22] = system: HB3
How it was run: as §1

[23] = system: ICS
How it was run: as §1

[24] = system: N140
How it was run: as §1

[25] = system: P93_24
How it was run: as §1

[26] = system: P94_40
How it was run: as §1

[27] = system: PAD
How it was run: as §1

[28] = system: PC15
How it was run: as §1

[29] = system: PC49
How it was run: as §1

[30] = system: SC27B
How it was run: as §1

[31] = system: TAB109
How it was run: as §1

[32] = system: TAB113
How it was run: as §1

[33] = system: TAB165
How it was run: as §1

Measured: Potency
Potency means the concentration at half of the fitted maximal effect.

CO[C@H]1/C=C/O[C@@]2(C)Oc3c(C)c(O)c4c(O)c(c(/C=N\N5CCN(C6CCCC6)CC5)c(O)c4c3C2=O)NC(=O)/C(C)=C\C=C\[C@H](C)[C@H](O)[C@@H](C)[C@@H](O)[C@@H](C)[C@H](OC(C)=O)[C@@H]1C
active: [1] 2.82 µM | [2] 1 µM | [3] 1.26 µM | [4] 6.01 µM | [5] 3.79 µM | [6] 3.38 µM | [7] 2.24 µM | [8] 4.26 µM | [9] 1.69 µM | [10] 4.78 µM | [11] 4.78 µM | [12] 4.78 µM | [13] 4.78 µM | [14] 1.35 µM | [15] 0.675 µM | [16] 0.601 µM | [17] 0.849 µM | [18] 0.447 µM | [19] 0.199 µM | [20] 10 µM | [21] 1.07 µM | [22] 0.794 µM | [23] 0.112 µM | [24] 0.141 µM | [25] 0.355 µM | [26] 0.224 µM | [27] 0.199 µM | [28] 0.794 µM | [29] 0.708 µM | [30] 0.251 µM | [31] 1.26 µM | [32] 0.282 µM | [33] 0.158 µM

— PubChem BioAssay (NCATS)
